Experimental data published in PubChem BioAssay.
Activity calls are given as the source filed them.

Legend:
[1] = small molecules captured by biotinylated probe aFSTL3 – biochemical, small-molecule microarray, fluorescence 635/667, stem cell growth factor project, primary screen (AID 1064); details: higher = more signal;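 also: measures binding of the biotinylated anti-FSTL3 antibody to printed compounds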
[2] = binders from COS7 lysate, DM2A8 probe, primary screen, torsin A project, cell lysate, small-molecule microarray, fluorescence 635/667 (AID 1065); details: higher = more signal, COS7 lysate expressing mutant human TOR1A
[3] = small molecules captured by biotinylated probe aFGF2 – biochemical, small-molecule microarray, fluorescence 635/667, stem cell growth factor project, primary screen (AID 1067); details: higher = more signal;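 also: measures binding of biotinylated aFGF2 protein to printed compounds on slides; z-score merges feature fluorescence and signal-to-noise across triplicate slides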
[4] = small molecules captured by biotinylated probe aFGF10 – biochemical, small-molecule microarray, fluorescence 635/667, stem cell growth factor project, primary screen (AID 1071); details: higher = more signal;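 also: score merges 667 nm spot intensity and signal to noise from triplicate slides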
[5] = biological target: Neurogenic locus notch homolog protein 2 (Homo sapiens) (UniProt Q04721); experiment: small molecules binding Notch2 protein – biochemical, small-molecule microarray, 635 nm fluorescence, stem cell growth factors, primary screen (AID 1073); details: higher = more signal
[6] = biological target: Pro-neuregulin-1, membrane-bound isoform (Homo sapiens) (UniProt Q02297); experiment: small molecules binding neuregulin-1 protein – biochemical, small-molecule microarray, fluorescence 635/667, psychiatric disease protein project, primary screen (AID 1075); details: NRG1 binding, 635 nm fluorescence, higher = more signal;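 also: score combines 667 nm spot fluorescence with signal to noise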
[7] = tested on: Neuregulin-1 EGF-like domain; experiment: small molecules binding NRG1 EGF domain – biochemical, small-molecule microarray, 635 nm fluorescence, primary screen (AID 1081); details: higher = more signal;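 also: binding of the protein to compounds printed on small-molecule microarray slides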
[8] = FRG1 expression reporter modulators in myotubes – cell-based, C2C12 myotubes, firefly/Renilla luciferase, luminescence, FRG1 inhibition for FSHD, primary screen (AID 1084); details: FRG1 promoter luciferase, higher = more signal, called active from +8 up or from −8 down
[9] = small molecules captured by biotinylated probe aFST – biochemical, small-molecule microarray, fluorescence 635/667, stem cell growth factor project, primary screen (AID 1086); details: higher = more signal;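 also: score merges 667 nm fluorescence with signal-to-noise of each printed compound spot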
[10] = binders of probe aHhip on microarray, primary screen, stem cell growth factor project, biochemical, small-molecule microarray, fluorescence 635/667 (AID 1087); details: higher = more signal;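 also: score merges spot fluorescence at 667nm with spot signal to noise ratio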
[11] = tested on: PRMT1 (protein arginine N-methyltransferase 1); experiment: small molecules binding arginine methyltransferase PRMT1 – biochemical, small-molecule microarray, 635 nm fluorescence, primary screen (AID 1088); details: higher = more signal;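 also: binding of Prmt1 protein to compounds spotted on small-molecule microarray slides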
[12] = growth effects on S. cerevisiae YJM789 – YJM789 clinical isolate, OD600, 24 h, basal, primary screen (AID 1089); details: higher = more signal, called active from +8 up or from −8 down;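 also: growth of clinical yeast isolate S. cerevisiae YJM 789 seeded 1000 cells per well; test concentration not given here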
[13] = S. pombe growth modifiers, basal conditions – strain 972, OD600, 24 h, no modulator, primary screen (AID 1090);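 also: basal condition with compound alone and no growth modifier present; test concentration not given here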; details: S. pombe 972 growth, higher = more signal, called active from +8 up or from −8 down
[14] = budding yeast growth modifiers under rapamycin – strain BY4716, OD600, 96 h, primary screen (AID 1091); also: test concentration not given here; details: S. cerevisiae BY4716 + rapamycin, higher = more signal, called active from +8 up or from −8 down
[15] = biological target: Torsin-1A-interacting protein 2 (Homo sapiens) (UniProt Q8NFQ8); experiment: small molecules binding lysate-expressed LULL1 – cell lysate, human LULL1 lysate, 635/667 nm fluorescence, primary screen (AID 1092); details: small-molecule microarray, hLULL1 lysate binding, 635 nm fluorescence; higher = more signal;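 also: probe is lysate of COS7 cells overexpressing human LULL1; score merges per-feature 667 nm fluorescence with signal-to-noise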
[16] = optical density change of DRC41 E. coli – strain DRC41, OD650, 24 h, E. coli filamentation project, primary screen (AID 1093);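 also: MC1000 strain lacking acrAB efflux and sulA so SOS filamentation is blocked; test concentration not given here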; details: E. coli DRC41 growth, higher = more signal, called active from +8 up or from −8 down
[17] = probe aLefty2 binding to arrayed compounds – biochemical, biotinylated probe, 635/667 nm fluorescence, primary screen (AID 1094); details: small-molecule microarray, higher = more signal;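 also: score merges spot fluorescence near 667 nm with spot signal-to-noise ratio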
[18] = tested on: Noggin (protein binding on small-molecule microarray); experiment: small molecules binding Noggin protein – biochemical, 635/667 nm fluorescence, primary screen (AID 1095); details: 635 nm fluorescence, higher = more signal;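 also: score merges 667 nm feature fluorescence with signal to noise over triplicate slides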
[19] = biological target: Neurogenic locus notch homolog protein 3 (Homo sapiens) (UniProt Q9UM47); experiment: small molecules binding NOTCH3 protein – biochemical, 635/667 nm fluorescence, primary screen (AID 1096); details: small-molecule microarray, 635 nm fluorescence, higher = more signal
[20] = probe aEGFR binding to arrayed compounds – biochemical, biotinylated probe, 635/667 nm fluorescence, primary screen (AID 1097); details: small-molecule microarray, higher = more signal;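 also: probe is a biotinylated anti-EGFR antibody binding compounds printed on slides; score combines fluorescence near 667 nm and signal to noise of each spot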

Chain of Pro-neuregulin-1, membrane-bound isoform (Homo sapiens) (Q02297 whole entry, looked up, the tested form may be a part, canonical isoform): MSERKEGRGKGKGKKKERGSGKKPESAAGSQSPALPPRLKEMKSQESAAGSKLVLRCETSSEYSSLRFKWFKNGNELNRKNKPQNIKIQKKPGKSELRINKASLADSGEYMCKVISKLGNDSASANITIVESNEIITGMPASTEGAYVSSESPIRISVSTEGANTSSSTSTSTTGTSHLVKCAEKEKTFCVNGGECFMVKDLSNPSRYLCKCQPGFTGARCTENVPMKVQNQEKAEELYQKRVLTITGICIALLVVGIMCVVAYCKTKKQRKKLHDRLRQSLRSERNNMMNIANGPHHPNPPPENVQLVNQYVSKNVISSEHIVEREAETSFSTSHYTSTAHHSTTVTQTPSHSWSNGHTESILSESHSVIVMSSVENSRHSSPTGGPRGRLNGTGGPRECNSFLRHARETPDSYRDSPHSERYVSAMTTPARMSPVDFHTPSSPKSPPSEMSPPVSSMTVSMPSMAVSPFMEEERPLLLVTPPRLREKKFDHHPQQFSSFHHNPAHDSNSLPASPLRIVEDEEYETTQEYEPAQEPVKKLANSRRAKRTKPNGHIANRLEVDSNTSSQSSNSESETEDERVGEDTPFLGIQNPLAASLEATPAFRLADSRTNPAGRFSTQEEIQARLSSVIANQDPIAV
Chain of Neurogenic locus notch homolog protein 2 (Homo sapiens) (Q04721 whole entry, looked up, canonical isoform): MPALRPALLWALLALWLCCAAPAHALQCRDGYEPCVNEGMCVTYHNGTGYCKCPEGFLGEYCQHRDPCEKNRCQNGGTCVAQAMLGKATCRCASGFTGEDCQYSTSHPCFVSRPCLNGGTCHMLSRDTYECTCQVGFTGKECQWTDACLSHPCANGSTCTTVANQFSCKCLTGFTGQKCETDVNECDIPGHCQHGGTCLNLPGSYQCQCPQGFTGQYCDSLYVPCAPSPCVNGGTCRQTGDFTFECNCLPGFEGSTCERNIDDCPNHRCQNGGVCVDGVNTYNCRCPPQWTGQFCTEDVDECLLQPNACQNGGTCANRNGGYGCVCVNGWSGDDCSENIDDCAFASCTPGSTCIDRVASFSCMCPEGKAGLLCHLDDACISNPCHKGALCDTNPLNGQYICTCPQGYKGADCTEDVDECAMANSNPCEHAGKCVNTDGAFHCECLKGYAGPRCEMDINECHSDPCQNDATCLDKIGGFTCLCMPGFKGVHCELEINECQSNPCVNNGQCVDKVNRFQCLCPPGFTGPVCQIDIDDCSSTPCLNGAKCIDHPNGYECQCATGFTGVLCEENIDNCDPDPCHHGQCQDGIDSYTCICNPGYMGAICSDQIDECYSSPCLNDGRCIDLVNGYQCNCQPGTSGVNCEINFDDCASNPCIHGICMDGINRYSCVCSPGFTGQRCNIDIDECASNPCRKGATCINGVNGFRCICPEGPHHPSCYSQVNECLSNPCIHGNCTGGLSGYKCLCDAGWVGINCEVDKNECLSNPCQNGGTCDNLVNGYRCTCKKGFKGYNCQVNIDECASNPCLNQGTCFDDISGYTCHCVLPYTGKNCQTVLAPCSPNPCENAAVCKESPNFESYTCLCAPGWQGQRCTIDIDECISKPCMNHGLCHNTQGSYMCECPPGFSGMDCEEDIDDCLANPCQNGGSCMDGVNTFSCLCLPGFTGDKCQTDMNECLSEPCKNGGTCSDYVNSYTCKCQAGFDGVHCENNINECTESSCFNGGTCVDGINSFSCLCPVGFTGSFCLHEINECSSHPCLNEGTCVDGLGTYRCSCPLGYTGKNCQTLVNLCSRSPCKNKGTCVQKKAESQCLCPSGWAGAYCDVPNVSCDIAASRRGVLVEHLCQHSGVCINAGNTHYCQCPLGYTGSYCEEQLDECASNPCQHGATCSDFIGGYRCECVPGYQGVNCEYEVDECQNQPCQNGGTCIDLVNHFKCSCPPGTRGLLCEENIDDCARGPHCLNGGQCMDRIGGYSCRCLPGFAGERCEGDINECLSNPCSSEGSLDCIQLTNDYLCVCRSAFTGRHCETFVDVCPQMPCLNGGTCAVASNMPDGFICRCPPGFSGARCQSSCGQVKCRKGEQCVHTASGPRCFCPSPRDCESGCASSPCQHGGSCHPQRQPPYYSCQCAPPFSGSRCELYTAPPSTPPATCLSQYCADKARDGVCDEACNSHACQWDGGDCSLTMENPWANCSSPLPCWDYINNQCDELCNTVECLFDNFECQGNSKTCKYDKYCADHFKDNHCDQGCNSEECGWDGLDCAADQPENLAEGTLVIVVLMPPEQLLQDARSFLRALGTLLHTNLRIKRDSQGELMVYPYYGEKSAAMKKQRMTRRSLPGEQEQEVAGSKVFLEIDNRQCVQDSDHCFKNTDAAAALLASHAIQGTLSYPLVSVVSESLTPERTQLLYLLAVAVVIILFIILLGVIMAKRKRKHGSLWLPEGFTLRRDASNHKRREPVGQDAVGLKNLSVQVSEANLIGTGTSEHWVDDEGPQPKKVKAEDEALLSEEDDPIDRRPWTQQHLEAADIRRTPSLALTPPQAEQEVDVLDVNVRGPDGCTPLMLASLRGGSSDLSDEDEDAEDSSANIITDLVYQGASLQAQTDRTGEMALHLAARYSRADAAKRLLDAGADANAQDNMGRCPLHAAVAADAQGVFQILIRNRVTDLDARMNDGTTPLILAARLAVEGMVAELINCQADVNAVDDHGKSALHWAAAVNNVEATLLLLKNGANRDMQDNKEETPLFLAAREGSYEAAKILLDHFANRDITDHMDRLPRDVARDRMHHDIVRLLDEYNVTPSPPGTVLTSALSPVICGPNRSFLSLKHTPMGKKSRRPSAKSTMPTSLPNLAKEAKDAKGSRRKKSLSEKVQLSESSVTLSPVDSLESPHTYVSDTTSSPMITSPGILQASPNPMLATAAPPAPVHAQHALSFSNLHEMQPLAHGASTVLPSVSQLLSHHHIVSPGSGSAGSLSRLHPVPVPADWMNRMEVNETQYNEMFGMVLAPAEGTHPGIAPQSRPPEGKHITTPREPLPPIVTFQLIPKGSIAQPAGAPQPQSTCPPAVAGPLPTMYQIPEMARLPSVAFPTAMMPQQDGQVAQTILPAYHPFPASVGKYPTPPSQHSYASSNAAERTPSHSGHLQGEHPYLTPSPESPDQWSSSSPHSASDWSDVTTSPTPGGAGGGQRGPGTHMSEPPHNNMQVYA
Chain of Torsin-1A-interacting protein 2 (Homo sapiens) (Q8NFQ8 whole entry, looked up): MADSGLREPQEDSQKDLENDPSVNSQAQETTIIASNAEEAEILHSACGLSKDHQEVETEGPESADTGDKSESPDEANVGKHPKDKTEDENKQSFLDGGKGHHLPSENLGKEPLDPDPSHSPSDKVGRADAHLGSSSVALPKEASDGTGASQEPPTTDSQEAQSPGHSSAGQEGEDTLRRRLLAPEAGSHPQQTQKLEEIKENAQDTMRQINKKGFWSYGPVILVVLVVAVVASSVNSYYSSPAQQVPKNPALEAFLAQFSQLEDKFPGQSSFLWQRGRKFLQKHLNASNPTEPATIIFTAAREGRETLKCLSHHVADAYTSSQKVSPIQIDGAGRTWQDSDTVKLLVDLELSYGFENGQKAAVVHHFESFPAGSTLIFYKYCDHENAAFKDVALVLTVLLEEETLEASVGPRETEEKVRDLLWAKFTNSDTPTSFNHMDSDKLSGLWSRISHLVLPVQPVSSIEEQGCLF

Structure (SMILES) | composite z-score [1] | composite z-score [2] | composite z-score [3] | composite z-score [4] | composite z-score [5] | composite z-score [6] | composite z-score [7] | z-score [8] | composite z-score [9] | composite z-score [10] | composite z-score [11] | z-score [12] | z-score [13] | z-score [14] | composite z-score [15] | z-score [16] | composite z-score [17] | composite z-score [18] | composite z-score [19] | composite z-score [20]
COCCOC(=O)N1C(=O)[C@@]2(c3cc(C#CC4(O)CCCCCC4)ccc31)[C@H](c1ccc(OCCO)cc1)N1[C@H](c3ccccc3)[C@H](c3ccccc3)OC(=O)[C@H]1[C@@H]2C(=O)N1CCCCCCC1 | 1.81 | 0.437 | 0.466 | 0.276 | 1.25 | 1.77 | 1.29 | 0.222 (inactive) | 2.41 | 2.99 | 1.55 | 1.42 (inactive) | 0.598 (inactive) | 3.68 (inactive) | 3.09 | 0.436 (inactive) | 1.15 | 1.82 | 1.11 | 0.753
CN1C(=O)[C@]2(CCS(=O)(=O)c3ccccc3)N=C(c3ccc(OCCCO)cc3)O[C@@H]2c2ccccc21 | 0.511 | 0.485 | -0.0984 | 0.255 | 0.768 | 1.75 | 1.41 | -0.34 (inactive) | 0.135 | 0.238 | 1.54 | 0.921 (inactive) | -0.895 (inactive) | 3.62 (inactive) | 3.41 | -0.532 (inactive) | -0.0271 | 0.804 | 1.12 | -0.168
CC1CC/C=C\[C@H]2OC34C=CCN(c5ccc(Cl)cc5)C(=O)[C@H]3N(CCCO)C(=O)[C@]4(C)C2C(=O)O1 (stereo not given in full) | 0.316 | -1.4 | -0.162 | -1.11 | -0.932 | 1.38 | 1.64 | -0.0856 (inactive) | -0.558 | -0.296 | -1.33 | 0.0887 (inactive) | -0.117 (inactive) | 1.13 (inactive) | -0.265 | -0.643 (inactive) | -0.154 | -0.774 | -0.105 | -0.151
C[C@H]1NC(=O)C([C@@H](C)OCc2ccccc2)NC(=O)[C@@]23C(=O)N[C@@H](Cc4ccccc4)C2[C@H](C)[C@@]2(C)O[C@H]2C3/C=C/C/C=C\CNC1=O (stereo not given in full) | -0.265 | 0.0677 | -0.183 | 0.817 | -0.363 | -0.341 | 0.989 | 0.493 (inactive) | -0.407 | -0.0324 | -0.242 | 0.823 (inactive) | -0.389 (inactive) | 1.06 (inactive) | 0.721 | 0.147 (inactive) | -0.192 | 0.797 | 0.0201 | -0.168
COc1cc(OC)c(C(O)C2C=CC3C(=O)N(c4ccccc4)C(=O)C3N2Nc2ccccc2F)cc1Br (stereo not given) | 0.0776 | 0.948 | 0.0619 | 0.61 | 1.44 | 1.74 | 1.25 | 0.0172 (inactive) | 1.53 | -0.0088 | 1.58 | 0.0228 (inactive) | 1.77 (inactive) | 0.511 (inactive) | 3.44 | -1.36 (inactive) | 0.0235 | 0.662 | 1.03 | -0.0531
